# According to PubChem BioAssay (NCI):
# This is part of a sample that, as a whole, favours compounds with a hit. Of some 79,000 tested, about 15% had one in any assay. Unmarked numbers belong to inactive results. Activity calls are given as the source filed them. No stated cut-off is given here; in the data, active means growth inhibition above about 70%; inactive means the rest.
# Tests used:
# [1] = NCI Yeast Anticancer Drug Screen. Data for the rad50 strain (AID 155);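 further: 0% = growth of vehicle-only cultures of the same strain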; details: S. cerevisiae rad50 strain growth inhibition, hits give high values
# Procedure, shortened: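 Cells are treated with compound, grown, and their growth is then scored against vehicle-only cultures of the same repair-deficient yeast strain.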
# [2] = NCI Yeast Anticancer Drug Screen. Data for the mec2-1 strain (AID 157); details: S. cerevisiae mec2-1 strain, hits give high values
# Procedure, shortened: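 Using mec2-1 yeast: add compound, measure growth, express inhibition versus vehicle-treated cultures.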
# [3] = NCI Yeast Anticancer Drug Screen. Data for the sgs1 mgt1 strain (AID 161);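 further: 0% = growth of cultures given vehicle only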; details: S. cerevisiae sgs1 mgt1 strain, hits give high values
# Procedure, shortened: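 Percent growth inhibition was derived by comparing compound-exposed mutant yeast with vehicle-exposed cultures. The strain carries alterations in DNA damage repair.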
# [4] = NCI Yeast Anticancer Drug Screen. Data for the cln2 rad14 strain (AID 165);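 further: 0% = growth equal to vehicle treated cultures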; details: S. cerevisiae cln2 rad14 strain, hits give high values
# Procedure, shortened: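 Yeast strain cln2 rad14, bearing defects in cell cycle control and DNA repair, serves as the test system; values reflect growth inhibition compared with vehicle.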
# [5] = NCI Yeast Anticancer Drug Screen. Data for the bub3 strain (AID 167); details: S. cerevisiae bub3 mutant strain, hits give high values
# Procedure, shortened: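 Part of a panel of yeast mutants defective in DNA damage repair or cell cycle regulation. Each strain is grown with compound, and inhibition is calculated relative to solvent-treated cultures.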
# [6] = NCI Yeast Anticancer Drug Screen. Data for the mlh1 rad18 strain (AID 175); details: S. cerevisiae mlh1 rad18 strain growth inhibition, hits give high values
# Procedure, shortened: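 Steps: expose repair-defective yeast to compound; measure growth; express inhibition against vehicle-treated controls.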
# [7] = at 5.0 µM (retest, dose inferred, filed as 0.5)
# [8] = at 50.0 µM (retest, dose inferred, filed as 5.0)
Compound,"growth inhibition [1, 7]","growth inhibition [1, 8]",growth inhibition ([1]; at 50.0 µM),"growth inhibition [2, 7]","growth inhibition [2, 8]",growth inhibition ([2]; at 50.0 µM),"growth inhibition [3, 7]","growth inhibition [3, 8]",growth inhibition ([3]; at 50.0 µM),"growth inhibition [4, 7]","growth inhibition [4, 8]",growth inhibition ([4]; at 50.0 µM),"growth inhibition [5, 7]","growth inhibition [5, 8]",growth inhibition ([5]; at 50.0 µM),"growth inhibition [6, 7]","growth inhibition [6, 8]",growth inhibition ([6]; at 50.0 µM)
O=C(c1ccccc1)C1Cc2ccccc2C1=O (configuration not stated),2%,39%,78.5% (active),-16%,2%,50.1%,0%,5%,86.5% (active),3%,1%,19.8%,35%,13%,4.4%,2%,11%,84.2% (active)
O=C1OC2(c3ccccc31)c1cc(I)c(O)c(I)c1Oc1c2cc(I)c(O)c1I,32%,99% (active),98.5% (active),61%,99% (active),99.3% (active),21%,56%,99.6% (active),15%,98% (active),98.8% (active),15%,99% (active),99.2% (active),62%,99% (active),98.7% (active)
O=C(CC(=O)c1ccccc1)CC(=O)c1ccccc1Br,1%,94% (active),71.1% (active),-1%,93% (active),93.5% (active),-17%,93% (active),6.6%,-3%,75% (active),85.5% (active),-1%,96% (active),68.7%,1%,96% (active),96.5% (active)
CC(=O)N1C/C(=C\c2ccccc2)C(=O)/C(=C/c2ccccc2)C1,60%,87% (active),84.9% (active),47%,92% (active),82.7% (active),46%,98% (active),79.5% (active),35%,88% (active),67.5%,47%,91% (active),87.8% (active),62%,96% (active),78.9% (active)
COc1ccc(CCCC(=O)O)c2c(OC)cccc12,14%,58%,80.8% (active),0%,48%,39.9%,7%,62%,60.8%,23%,55%,72.2% (active),4%,60%,49.9%,5%,73% (active),78.3% (active)
c1ccc(OCC2c3ccccc3Nc3ccccc32)cc1,98% (active),97% (active),71.9% (active),99% (active),98% (active),28.6%,99% (active),97% (active),26.9%,99% (active),96% (active),-51.8%,92% (active),97% (active),-0.2%,99% (active),95% (active),67.2%
COc1ccc(NC(=O)Nc2ccc(Cl)cc2)nn1,-1%,4%,-10%,-4%,-3%,20.4%,-3%,3%,1.3%,-14%,-8%,33.8%,-9%,-7%,-8.05%,-7%,3%,-3.9%
O=[N+]([O-])c1ccc(/C=c2\sc3scc(-c4ccc([N+](=O)[O-])cc4)[n+]3\c2=C/c2ccc([N+](=O)[O-])cc2)cc1,99% (active),99% (active),86.9% (active),100% (active),99% (active),75.5% (active),88% (active),99% (active),97.5% (active),94% (active),99% (active),69.3%,99% (active),99% (active),54.1%,99% (active),99% (active),94.6% (active)
Oc1cc(Cl)cc2cc(Cl)cnc12,99% (active),99% (active),86.6% (active),96% (active),98% (active),91.2% (active),98% (active),98% (active),84.8% (active),97% (active),96% (active),87.7% (active),98% (active),99% (active),87.8% (active),98% (active),99% (active),82.3% (active)
BrC1(c2ccccc2)C[n+]2c(-c3ccccc3)cc(-c3ccccc3)cc2-c2ccccc21 (configuration not stated),95% (active),99% (active),89.8% (active),96% (active),99% (active),91.5% (active),97% (active),98% (active),91.2% (active),95% (active),99% (active),91.2% (active),37%,98% (active),89.4% (active),97% (active),99% (active),91% (active)
O=[N+]([O-])c1ccc2c(c1)[n+]([O-])c1[nH]c3ccccc3c1[n+]2[O-] (tested in a mixture with another compound),85% (active),88% (active),93.2% (active),55%,89% (active),87.4% (active),68%,91% (active),82.9% (active),48%,85% (active),89.8% (active),64%,90% (active),81.8% (active),78% (active),91% (active),86.3% (active)
O=[N+]([O-])c1ccc(-c2nc3c(o2)CCC3)cc1,-85%,-83%,9.15%,-15%,-15%,-2.9%,-22%,-22%,6.4%,-57%,-62%,25.1%,-72%,-82%,-4.6%,-92%,-61%,3.25%
C(=P(c1ccccc1)(c1ccccc1)c1ccccc1)[P+](c1ccccc1)(c1ccccc1)c1ccccc1.[Br][Cu][Br],98% (active),99% (active),99.2% (active),99% (active),99% (active),99.5% (active),99% (active),99% (active),99.2% (active),98% (active),99% (active),98% (active),98% (active),99% (active),99% (active),99% (active),99% (active),99.3% (active)
Cc1ccc(-n2c(CSc3ccc(Cl)cc3)nnc2SCc2nc3ccccc3[nH]2)cc1,-22%,8%,46.9%,-16%,-9%,73.1% (active),-28%,7%,42.7%,-4%,5%,70.5% (active),1%,-3%,3.9%,2%,-4%,66.6%
CC(C)NC(=O)CN1C(=O)NC(C)(c2ccccc2)C1=O (configuration not stated),-4%,-1%,75.5% (active),6%,8%,67%,-4%,11%,53.5%,2%,-3%,90.8% (active),-3%,1%,79.2% (active),11%,13%,70.3% (active)
CCCCOc1ccc(NC(=S)Nc2ccc(OCCN(CC)CC)cc2)cc1,-4%,45%,63.6%,28%,70% (active),39.1%,21%,67%,83.8% (active),4%,35%,80.8% (active),3%,54%,71% (active),35%,71% (active),79.2% (active)
O=[N+]([O-])c1ccccc1SCc1ccccc1,17%,47%,85.4% (active),-18%,35%,15.8%,16%,49%,54.7%,15%,43%,44%,-1%,79% (active),30.8%,13%,74% (active),52.6%
Cc1c(Cl)ccc(O)c1[N+](=O)[O-],2%,87% (active),91.6% (active),2%,86% (active),91.7% (active),3%,82% (active),96.1% (active),2%,75% (active),84.8% (active),5%,93% (active),88.8% (active),-1%,97% (active),94% (active)
CC(=O)Oc1ccc(N=[N+]([O-])c2ccc(OC(C)=O)cc2)cc1,5%,12%,1.95%,13%,40%,-2.6%,2%,19%,45.6%,10%,23%,18.4%,-4%,2%,14.7%,-1%,5%,-13%
